# According to PubChem BioAssay (NCATS):
# Records with an inconclusive call do not appear. A call without a number means that no potency is given here. Unmarked numbers belong to inactive results. Activity calls are given as the source filed them. Calls come from the whole dose curve; as a rule, active = well fitted curve in the direction sought with a large enough effect; inconclusive = small, poorly fitted or top-dose-only effect, or another doubt; inactive = no such curve, though single readings can be large; an effect the other way counts as inactive or inconclusive.
# Experiments:
# [1] = Primary qHTS for inhibitors of nuclear receptor binding SET domain protein 2 (NSD2) in an isogenic RCH-ACV NSD2 p.E1099K mutant (9B) (AID 1645876); note: nearly all actives have a fitted effect of over 70% in size; note: potency is the fitted concentration of half-maximal effect
# [2] = Primary qHTS for inhibitors of nuclear receptor binding SET domain protein 2 (NSD2) in an RCH-ACV wild type WT cells (2C) (AID 1645877); note: nearly all actives have a fitted effect of over 70% in size; note: potency is the fitted concentration of half-maximal effect
# [3] = target: Rap guanine nucleotide exchange factor 3 (Homo sapiens) (UniProt O95398); assay: Confirmatory qHTS for antagonist of cAMP-regulated guanine nucleotide exchange factor 3 (EPAC1) (AID 1645880); note: nearly all actives have a fitted effect of over 55% in size
# Rap guanine nucleotide exchange factor 3 (Homo sapiens), sequence (O95398 whole entry, looked up): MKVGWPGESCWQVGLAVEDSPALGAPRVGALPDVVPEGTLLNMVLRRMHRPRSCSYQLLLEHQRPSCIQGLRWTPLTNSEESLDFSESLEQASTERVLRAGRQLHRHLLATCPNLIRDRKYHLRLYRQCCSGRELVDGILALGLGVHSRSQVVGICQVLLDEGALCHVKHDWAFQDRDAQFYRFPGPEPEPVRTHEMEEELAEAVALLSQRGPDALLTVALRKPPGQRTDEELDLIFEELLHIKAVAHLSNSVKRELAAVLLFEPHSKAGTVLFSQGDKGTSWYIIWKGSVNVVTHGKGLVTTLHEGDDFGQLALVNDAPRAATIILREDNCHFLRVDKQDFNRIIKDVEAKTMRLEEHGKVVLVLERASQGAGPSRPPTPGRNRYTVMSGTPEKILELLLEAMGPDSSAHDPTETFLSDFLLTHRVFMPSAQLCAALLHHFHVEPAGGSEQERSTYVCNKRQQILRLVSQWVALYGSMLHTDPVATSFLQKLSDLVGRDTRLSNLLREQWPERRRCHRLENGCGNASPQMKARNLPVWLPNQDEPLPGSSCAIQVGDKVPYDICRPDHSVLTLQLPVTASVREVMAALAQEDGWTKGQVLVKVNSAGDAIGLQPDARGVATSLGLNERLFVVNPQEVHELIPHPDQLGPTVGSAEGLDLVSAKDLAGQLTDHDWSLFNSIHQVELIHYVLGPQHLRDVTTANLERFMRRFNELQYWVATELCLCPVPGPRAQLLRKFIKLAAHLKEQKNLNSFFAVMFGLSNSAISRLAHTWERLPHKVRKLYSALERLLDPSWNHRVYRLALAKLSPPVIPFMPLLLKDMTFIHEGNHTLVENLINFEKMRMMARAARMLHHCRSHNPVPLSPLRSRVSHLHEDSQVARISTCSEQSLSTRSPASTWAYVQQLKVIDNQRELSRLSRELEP
# Summary of the method: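 Released BODIPY-GDP fluoresces less than Rap1-bound BODIPY-GDP; the signal is followed at 480/540 nm at 5-min intervals over 30 min, after 5 min at room temperature. Reactions contain 100 nM EPAC1, 250 nM RAP1B-BODIPY-GDP and 50 uM GDP; results are normalized to ATA and DMSO.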
structure (smiles),measurement,setting,value
COC(=O)[C@@]12C(=O)C(C)C(=O)[C@]1(C)C(C)=C[C@H]1[C@]3(C=O)CC[C@H](OC(C)=O)C(C)(C)[C@H]3CC[C@@]12C (some centres not stated),Potency,[1],inactive
same,Potency,[2],inactive
CN1[C@@H]2CC[C@H]1CC(OC(=O)C1C=Nc3ccccc31)C2 (some centres not stated),Potency,[1],inactive
same,Potency,[2],inactive
COCC1OC(=O)c2coc3c2C1(C)C1=C(C3=O)C2CCC(=O)C2(C)CC1O (configuration not stated),Potency,[1],inactive
same,Potency,[2],inactive
COc1ccc2c(c1)/C(=C/c1cnc[nH]1)C(=O)N2,Potency,[1],13000 nM (active)
same,Potency,[2],18400 nM (active)
N#CC(OC1OC(COC2OC(CO)C(O)C(O)C2O)C(O)C(O)C1O)c1ccccc1 (configuration not stated),Potency,[1],inactive
same,Potency,[2],inactive
CCC1NC(=O)C2C(Cl)C(Cl)CN2C(=O)C(C(C)O)NC(=O)CC(c2ccccc2)NC(=O)C(CO)NC1=O (configuration not stated),Potency,[1],inactive
same,Potency,[2],inactive
COC1=CC(=O)O[C@@H](CCc2ccccc2)C1,Potency,[1],inactive
same,Potency,[2],inactive
CN1C(=O)c2ccccc2NC(=O)C1Cc1ccccc1 (configuration not stated),Potency,[1],inactive
same,Potency,[2],inactive
CC12CCC3C(CCC4(O)CC(O)CCC34C=O)C1(O)CCC2C1=CC(=O)OC1 (configuration not stated),Potency,[1],258 nM (active)
same,Potency,[2],515 nM (active)
COc1cc(C(=O)O[C@H]2[C@@H]3C=CO[C@@H](O[C@@H]4O[C@H](CO)[C@@H](O)[C@H](O)[C@H]4O)[C@@H]3[C@@]3(CO)O[C@@H]23)ccc1O,Potency,[1],inactive
same,Potency,[2],inactive
N#C[C@@H](O[C@@H]1O[C@H](CO[C@@H]2O[C@H](CO)[C@@H](O)[C@H](O)[C@H]2O)[C@@H](O)[C@H](O)[C@H]1O)c1ccccc1,Potency,[1],inactive
same,Potency,[2],inactive
CO[C@@H]1[C@H](O)[C@@H](O[C@@H]2C[C@H]3CC[C@@H]4C(CC[C@]5(C)[C@@H](C6=CC(=O)OC6)CC[C@]45O)[C@@]3(C)[C@H](O)C2)O[C@H](C)[C@@H]1O[C@@H]1O[C@H](CO)[C@@H](O)[C@H](O)[C@H]1O (some centres not stated),Potency,[1],121 nM (active)
same,Potency,[2],304 nM (active)
C/C=C(\C)C(=O)O[C@H]1[C@H](OC(C)=O)[C@]2(CO)[C@H](O)[C@H](O)[C@]3(C)C(=CCC4[C@@]5(C)CC[C@H](O[C@@H]6O[C@H](C(=O)O)[C@@H](O)[C@H](O[C@@H]7OC[C@H](O)[C@H](O[C@@H]8OC[C@H](O)[C@H](O)[C@H]8O)[C@H]7O)[C@H]6O[C@@H]6O[C@H](CO)[C@@H](O)[C@H](O)[C@H]6O)C(C)(C)C5CC[C@]43C)[C@@H]2CC1(C)C (some centres not stated),"activity change, negative = viability loss",[1],-4.86% [at 9.23 µM]
same,"activity change, negative = cell killing",[2],2.35% [at 9.23 µM]
CN1CCCC1CCOC(c1cc2nccc(C(=O)O)c2[nH]1)c1ccccc1Cl (configuration not stated),Potency,[1],inactive
same,Potency,[2],inactive
C/C=C(\C)C(=O)OC1C(C)OC(OC2C(C)OC(OC3CCC4(C)C(=CCC5C4CCC4(C)C(C(C)OC6OC(COC7OC(CO)C(O)C(O)C7O)C(O)C(O)C6O)CCC54O)C3)CC2OC)C(O)C1OC (configuration not stated),"activity change, negative = viability loss",[1],-3.12% [at 9.23 µM]
same,"activity change, negative = cell killing",[2],-10% [at 9.23 µM]
CCCn1c(C)c(C(=O)c2ccc3ccccc3c2)c2ccccc21,outcome,[3],inactive
C[C@@H]1C(=O)O[C@H]2[C@H](O)[C@@]34[C@@H]5OC(=O)[C@@]3(O[C@@H]3OC(=O)[C@@H](O)[C@@]34[C@H](C(C)(C)C)[C@H]5O)[C@@]12O,Potency,[1],inactive
same,Potency,[2],inactive
CC(=O)OC12C(O)C(C)C3(O)C4C=C(C)C(=O)C4CC(CO)=CC3C1C2(C)C (configuration not stated),Potency,[1],inactive
same,Potency,[2],inactive
O=C(N1CCOCC1)N1CCN(c2ccc(Cl)cc2)CC1,Potency,[1],inactive
same,Potency,[2],inactive
CC(C)C1(OO)C=C2C(=O)CC3C(C)(C(=O)O)CCCC3(C)C2CC1 (configuration not stated),Potency,[1],inactive
same,Potency,[2],inactive
CN1[C@H]2C[C@H](OC(=O)[C@H](CO)c3ccccc3)C[C@@H]1[C@@H](O)C2,Potency,[1],inactive
same,Potency,[2],inactive
CCC(C)(C#N)O[C@@H]1O[C@H](CO)[C@@H](O)[C@H](O)[C@H]1O (some centres not stated),Potency,[1],inactive
same,Potency,[2],inactive
CN1C(=O)c2ccccc2NC(=O)[C@]12O[C@@H]2c1ccccc1,Potency,[1],inactive
same,Potency,[2],inactive
C[C@H]1O[C@@H](O[C@H]2C[C@@H](O)[C@]3(CO)C4C(CC[C@]3(O)C2)[C@@]2(O)CC[C@H](C3=CC(=O)OC3)[C@@]2(C)C[C@H]4O)[C@@H](O)[C@@H](O)[C@H]1O (some centres not stated),Potency,[1],153 nM (active)
same,Potency,[2],383 nM (active)
